High-throughput results (PubChem BioAssay)
PLC-gamma1 inh – blocks human PLC-gamma1 enzyme activity | P19174 | purified PLC-gamma1, fluorogenic substrate, fluorescence | inhibition, % at 12.2 µM | hit rate 0.84% among 370,000 | AID 720700; in the data active = inhibition above about 9.5%
ADAM10 inh – inhibitors of human ADAM10. hit rate 0.62% among 370,000. inhibition, % at 7 µM. recombinant ADAM10, EDANS/DABCYL FRET peptide cleavage, 3 h. O14672;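 active = inhibition above a per-campaign cutoff equal to the mean of compounds falling between control-based bounds plus 3 SD, cut at about 20% in these data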;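 also: 0% = DMSO wells while the 100% control is not disclosed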
PLCb3 inh – PLC-beta3 (human) inhibition, primary screen; Purified PLC-beta3, fluorogenic substrate, fluorescence; inhibition, % at 12.2 µM; Q01970; hit rate 0.18% among 370,000; in the data active = inhibition above about 11%;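 also: 0% = median of compound wells on plate and 100% = full blocker control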
proKLK7 act – activators of human kallikrein-7 zymogen; P49862; activation, % at 7 µM; purified proKLK7, EDANS-DABCYL substrate fluorescence; 100% is mature enzyme control, 0% vehicle; hit rate 0.9% among 370,000;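 active = activation above the mean of all tested compounds plus 3 SD, computed per campaign excluding outliers beyond control limits, cut at about 13% in these data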
Target sequence (P49862 whole entry, looked up): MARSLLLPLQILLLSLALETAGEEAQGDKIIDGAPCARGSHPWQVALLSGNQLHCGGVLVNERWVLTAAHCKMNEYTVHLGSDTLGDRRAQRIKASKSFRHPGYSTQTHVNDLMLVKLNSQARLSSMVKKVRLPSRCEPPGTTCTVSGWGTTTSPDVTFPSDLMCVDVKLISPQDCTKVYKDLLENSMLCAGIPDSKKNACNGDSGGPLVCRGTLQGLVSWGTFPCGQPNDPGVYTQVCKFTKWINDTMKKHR
HGIII-sPLA2 inh – Inhibits HGIII-sPLA2 liposome hydrolysis, primary screen; hit rate 0.56% among 370,000; inhibition, % at 12.2 µM; QFRET BODIPY PC-A2 liposome hydrolysis, fluorescence; Q9NZ20;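 active = inhibition above mean plus 3 SD of compounds lying within the high and low control bounds, cut at about 19% in these data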;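 also: 0% = median of test compound wells and 100% = no enzyme DMSO wells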
ADAM17 inh – ADAM17 inhibition, QFRET primary screen | P78536 | recombinant ADAM17, EDANS/DABCYL FRET peptide cleavage | inhibition, % at 6.95 µM | hit rate 0.83% among 370,000 | AID 720648;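 active = inhibition above the mean of compounds lying between control limits plus 3 SD, set per campaign, cut at about 8.5% in these data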;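 also: 0% = DMSO-only wells as the low control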
hGIII sPLA2 conf – human GIII-sPLA2 inhibition, confirmation; shares compounds with HGIII-sPLA2 inh; recombinant hGIII-sPLA2, BODIPY PC-A2 QFRET fluorescence; inhibition, % at 12.2 µM; hit rate 34% among 2,000; AID 743280;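 active = mean inhibition across triplicates above the hit cutoff set in the earlier primary screen, cut at about 19% in these data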;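 also: 0% = enzyme with DMSO and 100% = DMSO wells lacking enzyme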
BODIPY interf – 535nm fluorescence interference, HGIII-sPLA2 counter-screen. inhibition, % at 12.2 µM. shares compounds with HGIII-sPLA2 inh. hit rate 8.5% among 2,000. BODIPY FL product fluorescence interference, QFRET. AID 743282;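 active = average inhibition above the solvent-only control mean plus 3 SD, cut at about 6% in these data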;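 also: 0% = DMSO with substrate plus product and 100% = DMSO with substrate alone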
535nm interf DR – counter-screen for HGIII-sPLA2 inhibitors: 535nm fluorescence interference, dose response. IC50, µM. BODIPY FL product fluorescence interference, cell-free. shares compounds with HGIII-sPLA2 inh. 240 tested, under 10 active;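 active = IC50 at or below 10 µM; inactive = IC50 above 10 µM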
Active calls of the source: *; i = inactive; x = not tested or not shown; ! = repeats disagree. In the library only some 3.4% were active in any assay of this set; here they are far more common.

SMILES	PLC-gamma1 inh	ADAM10 inh	PLCb3 inh	proKLK7 act	HGIII-sPLA2 inh	ADAM17 inh	hGIII sPLA2 conf	BODIPY interf	others
Cc1ccc(Cn2c(=O)n(CCC(=O)NCc3ccc4c(c3)OCO4)c(=O)c3ccccc32)cc1	4	2	3	0	-2	0	x	x
Cc1cc(NC(=O)C2C3C(=O)N(Cc4ccc(Cl)cc4)C(C(=O)NC4CCCCC4)C34C=CC2(C)O4)no1 (centres undefined)	1	-3	6	1	4	-3	x	x
CC(C)(C)c1cc(-c2n[nH]c(=S)n2-c2ccc(Cl)cc2)n[nH]1	-3	0	-8	0	21*	-3	27*	4
O=C(CN1CCN(C(=O)CNC(=O)c2ccc3c(c2)OCO3)CC1)Nc1ccc(F)cc1	-3	-3	-7	0	2	-1	x	x
CC(C)c1ccccc1NC(=S)NC(=O)C1CCCCC1	-2	2	-3	0	10	3	x	x
O=C(NC(=S)NNC(=O)c1ccccc1[N+](=O)[O-])c1ccccc1	2	0	0	0	3	2	x	x
COCCCn1c(=N)c(C(=O)NCc2ccc3c(c2)OCO3)cc2c(=O)n3ccccc3nc21	-22	-106	-29	1	-2	-31	x	x
Cc1ccccc1NC(=O)NNC(=O)c1ccc2ccccc2c1O	-72	-353	-113	0	39*	-116	28*	1	535nm interf DR=>122
Oc1cccc(/C=N/NC(=S)Nc2cccnc2)c1O	-22	17	-37	-7	34*	-1	21*	2
Cc1cnc(C(=O)N2CCc3c([nH]c4ccccc34)C2c2ccc(F)cc2)cn1 (centres undefined)	0	6	0	1	-13	2	x	x
CC1CCCC(C)N1CC(O)COCc1ccccc1F (centres undefined)	0	-3	0	0	-3	-1	x	x
Cc1ccc(-c2csc(N3CCN(c4cc5c(cc4Cl)nc(C(C)N)n5CCCO)CC3)n2)cc1 (centres undefined)	-14	-45	-24	1	23*	-16	20*	-3
Cc1onc(-c2ccccc2)c1C(=O)NC(=S)NNC(=O)c1cc(-c2ccc(F)cc2)n[nH]1	-6	9	-10	0	29*	5	41*	-16
O=C(Nc1ccccc1Oc1cccnc1)C1CCCN(C/C=C/c2ccccc2)C1 (centres undefined)	1	2	-6	0	-14	1	x	x
Cc1ccccc1C(=O)NNC(=S)NC(=O)c1cccs1	-1	-4	-9	0	34*	0	39*	-5	535nm interf DR=>122
O=C(Nc1ccncc1)c1sc2ccccc2c1Cl	7	-7	-8	0	0	-9	x	x
NC(=S)N/N=C1\CC(c2ccc3c(c2)OCCCO3)Oc2ccc(F)cc21 (centres undefined)	3	5	-3	0	6	3	x	x
CCCSc1ccc([C@@H]2[C@@H]3C(=O)N(CC)C(=O)[C@@H]3[C@]3(C(=O)OC)CCCCN23)cc1	2	13	0	0	-15	3	x	x
Cc1ccc(S(=O)(=O)NCc2ccc(C(=O)NC3CCC(O)CC3)cc2)cc1C (centres undefined)	-2	-5	-10	0	6	-3	x	x
COc1ccc(OCc2n[nH]c(=S)n2-c2ccc(C)cc2)cc1	0	10	5	0	17	0	x	x
COc1ccc2cc3cc(C(=O)NCCC(C)C)oc3nc2c1	-130	i	-166	-15	-3	-380	x	x
COc1ccc2nc(Nc3nc4cc5c(cc4s3)OCO5)sc2c1	-33	-179	-60	-5	23*	-49	37*	5	535nm interf DR=>122
O=C(NNC(=S)NC(=O)c1ccccc1[N+](=O)[O-])c1ccccc1	-5	3	2	0	19*	-4	24*	-3
C[C@@H]1CCCCO[C@@H](CN(C)Cc2ccccc2)[C@@H](C)CN([C@H](C)CO)C(=O)c2cc(N(C)C)ccc2O1	-19	-11	-30	0	24*	-6	10	-18
O=C(NNC(=S)Nc1ccc(Cl)cc1)c1ccccc1OC(F)F	4	9	-1	0	24*	5	28*	8.5*
SMILES	PLC-gamma1 inh	ADAM10 inh	PLCb3 inh	proKLK7 act	HGIII-sPLA2 inh	ADAM17 inh	hGIII sPLA2 conf	BODIPY interf	others
CN(C(=O)c1cccc(NC(=O)Cc2ccc(NC(=O)C3CCCN(C(=O)c4ccccc4)C3)cc2)c1)C1CC1 (centres undefined)	0	-18	-4	0	-1	-3	x	x
CC(C)C[C@@H]1COc2cc(NCCCN3CCOCC3)ccc2S(=O)(=O)N1	2	-6	0	1	18	-6	x	x
CC(=O)C(C(C)=O)C1(O)C(=O)c2ccccc2C1=O	3	0	0	1	22*	-3	-5	-4
O=C(c1ccccc1Cl)N1CCSCCS1(=O)=O	0	-13	-1	0	15	-2	x	x
COc1ccc(NC(=O)c2ccc(OC)c(S(=O)(=O)N3CCCCC3C)c2)cn1 (centres undefined)	1	3	-3	0	8	-10	x	x
CC(=O)Oc1ccc(N2C(=O)CCC2=O)cc1	3	-2	3	1	3	-2	x	x
Cc1csc(N(C(=O)Cc2ccccc2F)c2ccccc2)n1	4	-1	1	0	20*	-2	-3	-12
Cc1ccccc1NC(=O)c1ccc(CN2CC(=O)N3CCCCC3C2=O)cc1 (centres undefined)	1	-16	-3	0	19*	-3	-4	-3
COc1cc(CCN=Cc2cccc(OC)c2O)c([N+](=O)[O-])cc1OC	2	-9	-1	0	3	-2	x	x
Cc1nnc(NC(=O)C2CCN(S(=O)(=O)c3cc([N+](=O)[O-])ccc3Cl)CC2)o1	0	-8	-11	-1	4	-5	x	x
NNc1nc2c(F)cc(F)cc2s1	-10	-8	-10	0	20*	-1	20*	5
Nc1c(C(=O)Nc2ccccc2)c2nc3ccccc3nc2n1CCCN1CCOCC1	-47	-17	-56	-8	-13	-13	x	x
COc1cccc(Nc2nc(C(N)C(C)C)cs2)n1 (centres undefined)	2	-28	2	0	28*	-2	10	-13
Cc1cnn(CCC(=O)NNC(=S)NCC(C)C)c1	5	0	1	0	22*	-3	8	-2
COc1ccc2c(c1)N[C@@](CCNC=O)(c1[nH]c3ccccc3c1CCNC=O)C2=O	-17	-18	-24	x	11	-7	x	x
C[C@H]1CN([C@@H](C)CO)C(=O)CCCn2nncc2CO[C@@H]1CN(C)S(=O)(=O)c1cccs1	0	-13	1	0	7	-5	x	x
O=S(=O)(/N=C(/Nc1cc(N2CCOCC2)ncn1)c1ccc(F)cc1)c1ccccc1	-3	-16	1	0	20*!	6	4	-6
